Reference: publication PMC7862700, “An all-to-all approach to the identification of sequence-specific readers for epigenetic DNA modifications on cytosine”

Key:
Experiment in all cases: DAPPL (digital affinity profiling via proximity ligation, sequencing); 10 mM Tris-HCl pH 7.5, 50 mM NaCl, 1 mM DTT, 4% glycerol, room temperature, 30 min; GST-TFs on glutathione beads, 16-mer random dsDNA library, 0.1% formaldehyde crosslink after washing; high values mean tight binding
FLI1 = molecular target: T1, FLI1 (Homo sapiens, UniProt Q01543 1-452); conditions: protein: recombinant; tags: N-terminal GST; dsDNA, one strand shown
T1 sequence: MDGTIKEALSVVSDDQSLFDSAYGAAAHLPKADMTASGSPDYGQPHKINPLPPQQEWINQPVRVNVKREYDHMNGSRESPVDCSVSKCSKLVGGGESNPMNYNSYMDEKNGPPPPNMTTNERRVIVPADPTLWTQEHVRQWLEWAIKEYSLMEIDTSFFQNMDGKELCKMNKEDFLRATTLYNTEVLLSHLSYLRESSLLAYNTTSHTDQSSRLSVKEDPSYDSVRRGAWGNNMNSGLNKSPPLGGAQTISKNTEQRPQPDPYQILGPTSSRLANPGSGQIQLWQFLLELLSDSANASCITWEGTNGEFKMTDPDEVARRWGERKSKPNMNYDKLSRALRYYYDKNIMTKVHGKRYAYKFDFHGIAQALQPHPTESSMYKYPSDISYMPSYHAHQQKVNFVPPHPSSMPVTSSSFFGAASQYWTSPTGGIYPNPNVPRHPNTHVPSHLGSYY
How it was run: (§1)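 Binding signal is given per hexamer as its read frequency for a factor divided by its frequency in the tag-only sample. GST-fused human transcription factors were expressed in yeast, captured on glutathione beads, barcoded with DNA and pooled with that sample, then incubated with 200 nmole of a 16-mer random double-stranded DNA library in Tris/NaCl/DTT/glycerol buffer for 30 min at room temperature. The pools were then washed, crosslinked, proximity-ligated, amplified by PCR and sequenced on an Illumina NextSeq500.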

ELK1 = molecular target: T2, ELK1 (Homo sapiens, UniProt P19419 1-428); conditions: protein: recombinant; tags: N-terminal GST; dsDNA, one strand shown
T2 sequence: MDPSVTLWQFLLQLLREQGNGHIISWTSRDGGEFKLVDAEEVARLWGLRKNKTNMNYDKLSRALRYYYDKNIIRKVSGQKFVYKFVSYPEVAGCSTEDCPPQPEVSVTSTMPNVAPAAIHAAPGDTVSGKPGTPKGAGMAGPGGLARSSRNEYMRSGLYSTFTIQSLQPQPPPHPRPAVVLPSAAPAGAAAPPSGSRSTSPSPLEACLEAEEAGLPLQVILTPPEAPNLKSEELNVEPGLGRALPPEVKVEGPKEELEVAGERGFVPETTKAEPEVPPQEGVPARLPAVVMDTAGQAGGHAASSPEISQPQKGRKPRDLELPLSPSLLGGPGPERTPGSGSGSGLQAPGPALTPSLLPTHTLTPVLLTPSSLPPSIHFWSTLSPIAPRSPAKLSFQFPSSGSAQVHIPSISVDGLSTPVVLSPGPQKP
How it was run: as §1

GABPA = molecular target: T3, GABPA (Homo sapiens, UniProt Q06546 1-454); conditions: protein: recombinant; tags: N-terminal GST; dsDNA, one strand shown
T3 sequence: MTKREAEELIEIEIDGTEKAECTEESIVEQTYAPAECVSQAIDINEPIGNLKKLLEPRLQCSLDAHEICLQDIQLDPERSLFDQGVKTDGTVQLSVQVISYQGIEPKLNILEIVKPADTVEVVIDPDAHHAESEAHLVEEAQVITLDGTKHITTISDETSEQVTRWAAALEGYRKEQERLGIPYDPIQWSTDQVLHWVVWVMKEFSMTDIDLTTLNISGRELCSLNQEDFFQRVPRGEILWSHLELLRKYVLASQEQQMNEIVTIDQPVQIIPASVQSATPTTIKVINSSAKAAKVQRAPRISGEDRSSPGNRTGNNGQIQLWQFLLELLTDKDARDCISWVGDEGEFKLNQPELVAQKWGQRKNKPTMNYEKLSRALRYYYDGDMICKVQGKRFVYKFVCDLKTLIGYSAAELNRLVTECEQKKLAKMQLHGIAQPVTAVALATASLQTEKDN
How it was run: as §1

ERG = molecular target: T4, ERG (Homo sapiens, UniProt P11308 1-479); conditions: protein: recombinant; tags: N-terminal GST; dsDNA, one strand shown
T4 sequence: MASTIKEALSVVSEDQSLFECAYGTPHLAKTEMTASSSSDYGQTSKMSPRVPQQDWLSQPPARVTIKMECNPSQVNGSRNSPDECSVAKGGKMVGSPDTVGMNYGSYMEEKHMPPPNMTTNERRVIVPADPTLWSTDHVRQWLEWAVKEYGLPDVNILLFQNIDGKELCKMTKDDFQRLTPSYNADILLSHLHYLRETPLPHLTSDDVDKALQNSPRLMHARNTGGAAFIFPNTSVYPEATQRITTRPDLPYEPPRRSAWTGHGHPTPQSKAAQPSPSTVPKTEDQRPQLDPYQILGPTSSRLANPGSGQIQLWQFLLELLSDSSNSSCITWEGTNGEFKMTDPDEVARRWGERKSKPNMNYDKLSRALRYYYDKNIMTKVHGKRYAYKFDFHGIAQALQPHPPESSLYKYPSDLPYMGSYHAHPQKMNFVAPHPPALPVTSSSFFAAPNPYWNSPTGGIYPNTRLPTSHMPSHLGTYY
How it was run: as §1

ELF1 = ELF1 (Homo sapiens, UniProt P32519 1-619); conditions: protein: recombinant; tags: N-terminal GST; dsDNA, one strand shown
Chain of ELF1 (P32519 whole entry): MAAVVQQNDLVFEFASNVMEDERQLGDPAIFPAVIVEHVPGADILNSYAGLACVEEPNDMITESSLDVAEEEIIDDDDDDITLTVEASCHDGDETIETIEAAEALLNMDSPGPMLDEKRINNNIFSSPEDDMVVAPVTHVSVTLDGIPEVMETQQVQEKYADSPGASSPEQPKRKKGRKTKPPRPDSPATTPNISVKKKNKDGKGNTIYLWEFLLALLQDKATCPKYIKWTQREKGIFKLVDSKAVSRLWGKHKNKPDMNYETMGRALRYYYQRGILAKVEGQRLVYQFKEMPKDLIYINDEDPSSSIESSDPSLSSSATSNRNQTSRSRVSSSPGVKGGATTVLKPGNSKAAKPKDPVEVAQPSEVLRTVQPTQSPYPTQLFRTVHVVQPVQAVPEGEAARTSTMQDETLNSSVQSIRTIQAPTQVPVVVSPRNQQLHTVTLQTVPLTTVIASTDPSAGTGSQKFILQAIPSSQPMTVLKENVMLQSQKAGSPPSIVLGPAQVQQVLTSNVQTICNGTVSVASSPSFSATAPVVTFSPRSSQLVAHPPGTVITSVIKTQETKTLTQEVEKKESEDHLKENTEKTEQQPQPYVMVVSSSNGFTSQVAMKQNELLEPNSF
How it was run: as §1

EHF = molecular target: T5, EHF (Homo sapiens, UniProt Q9NZC4 1-300); conditions: protein: recombinant; tags: N-terminal GST; dsDNA, one strand shown
T5 sequence: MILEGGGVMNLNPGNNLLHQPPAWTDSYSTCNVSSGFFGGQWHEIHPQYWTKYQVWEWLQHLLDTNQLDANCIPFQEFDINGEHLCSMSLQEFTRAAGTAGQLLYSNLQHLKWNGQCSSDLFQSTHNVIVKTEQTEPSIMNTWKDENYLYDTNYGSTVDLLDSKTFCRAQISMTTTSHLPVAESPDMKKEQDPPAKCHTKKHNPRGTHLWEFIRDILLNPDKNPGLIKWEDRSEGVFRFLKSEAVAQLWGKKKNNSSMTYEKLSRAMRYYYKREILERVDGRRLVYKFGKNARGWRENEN
How it was run: as §1

ELK3 = molecular target: T6, ELK3 (Homo sapiens, UniProt P41970 1-407); conditions: protein: recombinant; tags: N-terminal GST; dsDNA, one strand shown
T6 sequence: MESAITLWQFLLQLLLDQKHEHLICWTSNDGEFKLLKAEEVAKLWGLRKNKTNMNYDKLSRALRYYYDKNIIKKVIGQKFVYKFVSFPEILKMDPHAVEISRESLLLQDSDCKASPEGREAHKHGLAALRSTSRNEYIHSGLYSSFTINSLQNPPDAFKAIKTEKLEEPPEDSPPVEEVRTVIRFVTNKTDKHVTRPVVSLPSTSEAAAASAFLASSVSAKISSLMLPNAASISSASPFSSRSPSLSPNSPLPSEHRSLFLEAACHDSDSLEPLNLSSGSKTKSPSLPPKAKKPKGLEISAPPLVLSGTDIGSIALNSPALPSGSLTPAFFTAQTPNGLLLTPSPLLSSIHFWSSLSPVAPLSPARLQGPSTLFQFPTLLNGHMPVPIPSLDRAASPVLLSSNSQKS
How it was run: as §1

ETV5 = ETV5 (Homo sapiens, UniProt P41161 1-510); conditions: protein: recombinant; tags: N-terminal GST; dsDNA, one strand shown
Chain of ETV5 (P41161 whole entry): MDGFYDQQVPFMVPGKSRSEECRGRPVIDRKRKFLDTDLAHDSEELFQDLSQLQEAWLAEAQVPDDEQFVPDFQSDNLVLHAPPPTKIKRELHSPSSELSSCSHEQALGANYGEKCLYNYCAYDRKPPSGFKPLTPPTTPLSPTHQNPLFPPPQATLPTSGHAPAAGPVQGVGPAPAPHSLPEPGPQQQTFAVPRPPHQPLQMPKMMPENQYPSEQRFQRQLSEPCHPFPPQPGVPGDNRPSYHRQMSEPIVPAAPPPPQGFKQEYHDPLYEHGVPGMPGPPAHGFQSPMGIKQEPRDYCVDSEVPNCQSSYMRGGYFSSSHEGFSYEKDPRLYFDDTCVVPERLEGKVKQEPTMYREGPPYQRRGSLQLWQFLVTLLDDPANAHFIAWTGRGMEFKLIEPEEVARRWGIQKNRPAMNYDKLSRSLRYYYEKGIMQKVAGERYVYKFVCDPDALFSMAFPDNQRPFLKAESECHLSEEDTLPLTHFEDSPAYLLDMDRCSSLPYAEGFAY
How it was run: as §1

HSF1 = HSF1 (Homo sapiens, UniProt Q00613 1-529); conditions: protein: recombinant; tags: N-terminal GST; chain copies: 3; dsDNA, one strand shown
Chain of HSF1 (Q00613 whole entry): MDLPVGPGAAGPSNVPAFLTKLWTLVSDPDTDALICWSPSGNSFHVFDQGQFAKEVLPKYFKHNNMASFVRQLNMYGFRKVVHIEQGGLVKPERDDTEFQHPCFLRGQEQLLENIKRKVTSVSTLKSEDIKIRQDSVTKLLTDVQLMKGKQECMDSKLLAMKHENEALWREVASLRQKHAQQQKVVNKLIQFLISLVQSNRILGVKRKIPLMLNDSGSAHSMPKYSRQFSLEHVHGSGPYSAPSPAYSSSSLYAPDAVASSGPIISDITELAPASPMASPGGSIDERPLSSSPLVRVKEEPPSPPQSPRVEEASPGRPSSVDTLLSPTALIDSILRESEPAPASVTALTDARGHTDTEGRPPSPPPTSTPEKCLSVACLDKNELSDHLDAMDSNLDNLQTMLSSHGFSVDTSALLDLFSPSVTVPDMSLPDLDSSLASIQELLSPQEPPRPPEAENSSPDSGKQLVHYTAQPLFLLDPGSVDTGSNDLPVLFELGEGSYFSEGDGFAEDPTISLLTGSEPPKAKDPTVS
How it was run: as §1

SPIC = molecular target: T7, SPIC (Homo sapiens, UniProt Q8N5J4 1-248); conditions: protein: recombinant; tags: N-terminal GST; dsDNA, one strand shown
T7 sequence: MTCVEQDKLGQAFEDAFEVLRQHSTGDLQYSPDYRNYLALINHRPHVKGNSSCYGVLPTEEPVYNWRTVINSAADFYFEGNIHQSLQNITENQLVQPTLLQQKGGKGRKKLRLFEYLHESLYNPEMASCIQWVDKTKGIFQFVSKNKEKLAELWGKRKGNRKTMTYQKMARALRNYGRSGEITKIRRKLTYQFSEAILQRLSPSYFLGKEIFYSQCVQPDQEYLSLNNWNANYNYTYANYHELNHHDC
How it was run: as §1

ELF4 = ELF4 (Homo sapiens, UniProt Q99607 1-663); conditions: protein: recombinant; tags: N-terminal GST; dsDNA, one strand shown
Chain of ELF4 (Q99607 whole entry): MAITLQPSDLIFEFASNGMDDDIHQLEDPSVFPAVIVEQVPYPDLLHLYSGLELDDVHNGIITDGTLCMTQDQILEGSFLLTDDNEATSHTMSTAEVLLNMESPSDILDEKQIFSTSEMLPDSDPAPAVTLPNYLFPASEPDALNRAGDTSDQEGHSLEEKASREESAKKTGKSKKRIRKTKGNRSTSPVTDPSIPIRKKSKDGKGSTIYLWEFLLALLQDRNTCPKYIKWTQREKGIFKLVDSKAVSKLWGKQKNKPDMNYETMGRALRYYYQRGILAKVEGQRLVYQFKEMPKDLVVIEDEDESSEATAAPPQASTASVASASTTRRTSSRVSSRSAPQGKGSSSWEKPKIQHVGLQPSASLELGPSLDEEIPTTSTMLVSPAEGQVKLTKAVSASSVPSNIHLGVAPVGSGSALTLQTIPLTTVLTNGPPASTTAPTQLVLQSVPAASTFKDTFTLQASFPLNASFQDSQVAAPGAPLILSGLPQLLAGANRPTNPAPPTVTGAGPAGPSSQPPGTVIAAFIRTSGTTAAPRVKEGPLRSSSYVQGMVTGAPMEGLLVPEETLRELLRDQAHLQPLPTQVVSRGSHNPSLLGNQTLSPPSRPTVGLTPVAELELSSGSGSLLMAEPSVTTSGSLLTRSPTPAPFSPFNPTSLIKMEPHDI
How it was run: as §1

ETV2 = molecular target: T8, ETV2 (Homo sapiens, UniProt O00321 1-342); conditions: protein: recombinant; tags: N-terminal GST; dsDNA, one strand shown
T8 sequence: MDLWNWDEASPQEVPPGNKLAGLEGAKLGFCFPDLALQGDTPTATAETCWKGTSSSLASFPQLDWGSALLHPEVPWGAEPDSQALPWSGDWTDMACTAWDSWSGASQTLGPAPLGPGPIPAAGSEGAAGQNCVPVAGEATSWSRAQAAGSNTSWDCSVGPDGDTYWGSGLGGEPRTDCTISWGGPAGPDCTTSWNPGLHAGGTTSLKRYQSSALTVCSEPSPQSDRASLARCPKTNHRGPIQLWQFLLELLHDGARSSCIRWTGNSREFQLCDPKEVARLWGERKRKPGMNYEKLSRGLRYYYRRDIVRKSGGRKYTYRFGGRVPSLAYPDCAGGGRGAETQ
How it was run: as §1

ELF3 = molecular target: T9, ELF3 (Homo sapiens, UniProt P78545 1-371); conditions: protein: recombinant; tags: N-terminal GST; dsDNA, one strand shown
T9 sequence: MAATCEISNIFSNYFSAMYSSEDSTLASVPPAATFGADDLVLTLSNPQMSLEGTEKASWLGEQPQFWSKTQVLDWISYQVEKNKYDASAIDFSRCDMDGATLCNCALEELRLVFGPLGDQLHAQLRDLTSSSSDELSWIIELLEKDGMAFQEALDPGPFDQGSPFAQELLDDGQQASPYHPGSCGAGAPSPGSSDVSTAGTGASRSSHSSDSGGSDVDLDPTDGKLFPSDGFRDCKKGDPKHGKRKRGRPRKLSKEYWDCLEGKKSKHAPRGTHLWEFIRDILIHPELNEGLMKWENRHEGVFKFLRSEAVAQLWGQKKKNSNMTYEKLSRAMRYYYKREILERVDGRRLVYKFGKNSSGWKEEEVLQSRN
How it was run: as §1

ETV1 = ETV1 (Homo sapiens, UniProt P50549 1-477); conditions: protein: recombinant; tags: N-terminal GST; dsDNA, one strand shown
Chain of ETV1 (P50549 whole entry): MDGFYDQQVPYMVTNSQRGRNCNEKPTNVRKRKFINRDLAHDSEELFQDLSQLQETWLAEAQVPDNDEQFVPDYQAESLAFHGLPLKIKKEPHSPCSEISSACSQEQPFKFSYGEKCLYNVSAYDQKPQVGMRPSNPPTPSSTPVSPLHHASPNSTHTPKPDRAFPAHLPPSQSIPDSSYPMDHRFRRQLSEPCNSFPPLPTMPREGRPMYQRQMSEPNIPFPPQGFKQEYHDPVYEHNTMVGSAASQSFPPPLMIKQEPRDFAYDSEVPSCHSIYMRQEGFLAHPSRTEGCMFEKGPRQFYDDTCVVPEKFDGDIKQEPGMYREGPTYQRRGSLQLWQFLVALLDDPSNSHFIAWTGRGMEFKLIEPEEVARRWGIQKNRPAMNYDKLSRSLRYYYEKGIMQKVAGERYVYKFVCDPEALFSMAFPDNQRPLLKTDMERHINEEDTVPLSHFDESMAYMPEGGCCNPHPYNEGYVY
How it was run: as §1

SPI1 = SPI1 (Homo sapiens, UniProt P17947 1-270); conditions: protein: recombinant; tags: N-terminal GST; dsDNA, one strand shown
How it was run: as §1

CRX = CRX (Homo sapiens, UniProt O43186 1-299); conditions: protein: recombinant; tags: N-terminal GST; dsDNA, one strand shown
Chain of CRX (O43186 whole entry): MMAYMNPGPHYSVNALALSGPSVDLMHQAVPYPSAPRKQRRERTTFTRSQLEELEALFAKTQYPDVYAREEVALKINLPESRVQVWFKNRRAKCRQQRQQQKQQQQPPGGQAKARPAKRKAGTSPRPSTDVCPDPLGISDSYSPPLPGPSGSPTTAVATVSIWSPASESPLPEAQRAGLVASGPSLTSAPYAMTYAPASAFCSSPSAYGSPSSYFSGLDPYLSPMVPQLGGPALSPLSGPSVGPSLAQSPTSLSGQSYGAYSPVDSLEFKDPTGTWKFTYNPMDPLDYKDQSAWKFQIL
How it was run: as §1

Sequence	binding signal (FLI1)	binding signal (ELK1)	binding signal (GABPA)	binding signal (ERG)	binding signal (ELF1)	binding signal (EHF)	binding signal (ELK3)	binding signal (ETV5)	binding signal (HSF1)	binding signal (SPIC)	binding signal (ELF4)	binding signal (ETV2)	binding signal (ELF3)	binding signal (ETV1)	binding signal (SPI1)	binding signal (CRX)
AACGTA	1.06 fold enrichment (6-mer frequency, TF over GST control)	1.05 fold enrichment (6-mer frequency, TF over GST control)	1.02 fold enrichment (6-mer frequency, TF over GST control)	1.04 fold enrichment (6-mer frequency, TF over GST control)	1.02 fold enrichment (6-mer frequency, TF over GST control)	1.01 fold enrichment (6-mer frequency, TF over GST control)	1.11 fold enrichment (6-mer frequency, TF over GST control)	1.04 fold enrichment (6-mer frequency, TF over GST control)	1.03 fold enrichment (6-mer frequency, TF over GST control)	1.02 fold enrichment (6-mer frequency, TF over GST control)	1.03 fold enrichment (6-mer frequency, TF over GST control)	1.01 fold enrichment (6-mer frequency, TF over GST control)	1.01 fold enrichment (6-mer frequency, TF over GST control)	1.06 fold enrichment (6-mer frequency, TF over GST control)	–	–
TAGTCT	1.09 fold enrichment (6-mer frequency, TF over GST control)	1.07 fold enrichment (6-mer frequency, TF over GST control)	1.21 fold enrichment (6-mer frequency, TF over GST control)	1.08 fold enrichment (6-mer frequency, TF over GST control)	1.07 fold enrichment (6-mer frequency, TF over GST control)	1.05 fold enrichment (6-mer frequency, TF over GST control)	–	1.01 fold enrichment (6-mer frequency, TF over GST control)	1.4 fold enrichment (6-mer frequency, TF over GST control)	1.05 fold enrichment (6-mer frequency, TF over GST control)	1.03 fold enrichment (6-mer frequency, TF over GST control)	–	1.14 fold enrichment (6-mer frequency, TF over GST control)	1.01 fold enrichment (6-mer frequency, TF over GST control)	1.07 fold enrichment (6-mer frequency, TF over GST control)	1.4 fold enrichment (6-mer frequency, TF over GST control)
